According to PubChem BioAssay (Tox21):
Records with an inconclusive call do not appear. Unmarked numbers belong to inactive results. Calls follow the shape of the full dose curve.

Assay: qHTS assay for small molecule agonists of the p53 signaling pathway - cell viability (AID 651633);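 also: p53RE-bla HCT reporter cells with a stable beta-lactamase p53 reporter; nearly all actives have a fitted effect of over 30% in size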
Conditions: p53RE-bla HCT-116 viability, ATP luminescence, 16 h; series mostly up to 83.3 µM; activity change, negative = cytotoxicity: at the top concentration
Method in brief: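 Viability counter-read: CellTiter-Glo luminescence (30 min, room temperature) in the same p53RE-bla plates. These plates had been exposed to compounds for 16 h at 37 C.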
% is scaled to controls: 0 for no effect and ±100 for the full control effect.

| Structure (SMILES) | activity change, negative = cytotoxicity |
| --- | --- |
| CC(=O)SCC(CC(=O)c1ccc(C)cc1)C(=O)O (stereo unspecified) | -13.4% |
| CCCCCCC(=O)c1ccccc1 | 11.5% |
| CC(=O)c1ccc2ccc3ccccc3c2c1 | -8.45% |
| CC(=O)OCC(=O)[C@@]1(O)CC[C@H]2[C@@H]3CCC4=CC(=O)C=C[C@]4(C)[C@H]3[C@@H](O)C[C@@]21C | 22% |
| CCCCCCCCS(=O)(=O)O | -7.16% [at 95.3 µM] |
| COC(=O)c1c(C)cc(O)c(C)c1O | -8.06% |
| CCCCCCCCCCCCCCCC(=O)OC | 19.8% [at 39.1 µM] |
| COc1cc(NS(=O)(=O)c2ccc(N)cc2)ncn1 | 9.36% [at 39.1 µM] |
| O=S(=O)(O)c1cc(I)c(O)c2ncccc12 | -7.69% |
| C[C@H]1COc2c(C3(N)CC3)c(F)cc3c(=O)c(C(=O)O)cn1c23 | -8.69% |
| O=Cc1ccccc1S(=O)(=O)O | 22.4% |
| CC[C@@]1(c2ccccc2)NC(=O)N(C)C1=O | 9.91% |
| c1cc2ccc3ccc4ccc5cccc6c(c1)c2c3c4c56 | 10.5% [at 3.63 µM] |
| CCN1CCN(C(=O)N[C@@H](C(=O)N[C@@H]2C(=O)N3[C@@H]2SC(C)(C)[C@H]3C(=O)O)c2ccccc2)C(=O)C1=O | 10.7% |
| O=C(O)Cc1c(Cl)ccc(Cl)c1Cl | 6.7% |
| CC(C)(O)c1ccc(C(C)(C)O)cc1 | -7.05% |
| NC(=O)CC[C@@H](N)C(=O)O | 7.36% |
| CCCCCC(CC)OC(=O)CCCOc1ccc(Cl)cc1Cl (stereo unspecified) | 18.6% |
| O=C(O)/C=C(\CC(=O)O)C(=O)O | 16.8% |
| O=C(O)CCC(=O)Nc1ccc(S(=O)(=O)Nc2nccs2)cc1 | 12% [at 39.1 µM] |
| C/C(=N\O)c1ccc(OCC(=O)N2CCCCC2)cc1 | -8.44% |
